KB-3-1 tox: KB-3-1 parental cell cytotoxicity | KB-3-1 viability, CellTiter-Glo ATP luminescence, 72 h | Potency, µM (series often up to 46.1 µM), most hits filed as cytotoxic | 1.4% of 400,000 active; also: % is scaled to controls: 0 for no effect and ±100 for the full control effect; nearly all actives have a fitted effect of over 60% in size
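Screening of KB-3-1 cells (DMEM, 10% FBS, phenol-red free) ran from lowest to highest compound concentration; after 72 h at 37 °C viability was read luminescently and curves fitted.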
ATXN viability: reduces viability in counter-screen for ATXN expression inhibitors. S2 cells (HEK-293 line with an ATXN2-luciferase reporter) viability, CellTiter-Fluor protease fluorescence, 24 h. Potency, µM (titrated, usually from 56.7 µM), most hits filed as cytotoxic. 0.49% of 400,000 active; also: nearly all actives have a fitted effect of over 40% in size
HT1080 IDH1KD tx: toxicity to HT-1080 IDH1 knockdown cells (counter line) | HT-1080 IDH1 knockdown viability, ATP luminescence, 48 h | Potency, µM (top dose mostly 46.1 µM), for inactives: top-dose activity, negative = toxicity, usual class: cytotoxic | 2% of 360,000 active;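 also: 0% = DMSO wells and -100% = cell-free medium wells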
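Viability of IDH1-knockdown HT-1080 fibrosarcoma cells was assessed by CellTiter-Glo after 48 h at 37 °C with titrated compound; concentration-effect curves were classified by fit quality and response size.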
ATXN2 expr inh: reduces ATXN2 reporter expression in HEK-293 cells; Potency, µM (highest dose often 57 µM), for the others: at the top dose activity change, negative = inhibition, actives largely listed as inhibitors; 0.72% of 360,000 active; AID 1745845; HEK-293 ATXN2-luciferase reporter, luminescence, 24 h; also: % is scaled to controls: 0 for no effect and ±100 for the full control effect; nearly all actives have a fitted effect of over 55% in size
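qHTS (up to 57 uM final) was run with 24 h compound exposure of reporter cells at 37 °C. Each well was multiplexed: SteadyGlo luminescence measured ATXN2-luciferase expression after a fluorogenic Gly-Phe-AFC viability readout (25 uM final).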
HT1080-NT tox: kills 2HG-producing HT-1080-NT fibrosarcoma cells | HT-1080-NT fibrosarcoma viability, CellTiter-Glo ATP luminescence, 48 h | Potency, µM (highest dose often 46.1 µM), for inactives: at the top dose activity, negative = less viability, actives largely listed as cytotoxic | 1.6% of 360,000 active;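 also: NT is the 2HG producing partner of a matched IDH1 knockdown line; 0% = DMSO-treated cells and -100% = media-only wells without cells; nearly all actives have a fitted effect of over 55% in size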
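Viability by CellTiter-Glo luminescence after 48 h compound exposure at 37C of HT-1080-NT cells (750/well, RPMI, 5% FBS). % activity scaled between DMSO wells and medium-only wells, then curve-fitted and categorized by curve class.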
KB-V1 cytotox: kills drug-selected multidrug resistant KB-V1 cells; KB-V1 MDR cells viability, CellTiter-Glo, 72 h; Potency, µM (top dose mostly 46.1 µM), most hits filed as cytotoxic; 3.4% of 400,000 active; also: % is scaled to controls: 0 for no effect and ±100 for the full control effect; nearly all actives have a fitted effect of over 60% in size
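Compound-treated KB-V1 multidrug-resistant cells, 72 h, 37 degrees C; viability by CellTiter-Glo. Fitted qHTS curves give the values.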
The depositor's hits bear a star; i = inactive; ? = inconclusive; . = not tested or not shown; [ ] = remark or other dose. A selection: hits, their analogues and other compounds. The true share with any hit is near 6.2%. Calls follow the shape of the dose curve; as a rule, active = well fitted curve in the direction sought with a large enough effect; inconclusive = small, poorly fitted or top-dose-only effect, or another doubt; inactive = no such curve, though single readings can be large; an effect the other way counts as inactive or inconclusive. Potency is read from the fitted curve at half-maximal effect.

SMILES | KB-3-1 tox | ATXN viability | HT1080 IDH1KD tx | ATXN2 expr inh | HT1080-NT tox | KB-V1 cytotox
CCc1nn(CC(=O)N2CCN(Cc3ccc4c(c3)OCO4)CC2)c(=O)c2cc3occc3n12 | i | i | -20% | -7% | -2% | 18µM*
CCCCCCn1c(N2CCN(c3cccc(Cl)c3)CC2)nc2c1c(=O)[nH]c(=O)n2C | ? | i | -6% | -15% | 0% | 16µM*
COC(=O)c1cc(OC)c(OC)cc1NC(=O)CN1CCCCC1 | i | i | 15% | -6% | 26% | 16µM*
CC(C)c1ccc(C(=O)NCCCN2CCOCC2)cc1 | i | i | 8% | 23% | 19% | i
O=c1oc2cc(O)ccc2cc1-c1nc(-c2ccc(Cl)c(Cl)c2)cs1 | i | i | . | -1% | . | i
CC1(C)CC(=O)C2=C(C1)NC1=C(C(=O)c3ccccc31)C2c1cccnc1 (centres undefined) | i | ? | -9% | . | -1% | i
CCn1c(=O)sc2cc(NC(=O)c3cccc(OC)c3)ccc21 | i | ? | . | 12% | . | i
O=C(NCC(c1cccs1)N1CCOCC1)c1cn(-c2ccccc2)nc1-c1ccccc1 (centres undefined) | i | i | 0% | -8% | -2% | 23µM*
COc1cccc(-c2nnc(NC(=O)c3ccc(S(=O)(=O)N4CC(C)OC(C)C4)cc3)o2)c1 (centres undefined) | ? | ? | 9.2µM* | ? | ? | ?
CCc1ccccc1NC(=O)Nc1nnc(N(CC)c2ccccc2)s1 | i | . | . | . | . | i
CCN1CCN(CC(=O)Nc2ccc(-c3cccc4c(=O)cc(N5CCOCC5)oc34)c3sc4ccccc4c23)CC1 | . | . | . | -15% | . | .
Cc1cccc(OCC(=O)Nc2cc(NC(=O)COc3cccc(C)c3C)cc(C(=O)O)c2)c1C | i | i | 0% | . | -3% | i
CCc1nnc2n1N=C(c1ccc(-c3cc(Cl)ccc3Cl)o1)CS2 | i | i | 0% | -9% | -17% | i
CCc1cc(CC)c(/C=N/NC(N)=O)c(CC)c1 | i | i | -2% | -29% | -1% | i
Cn1cc(CN2CCN(c3ccc(Cl)cn3)CC2)c(-c2ccccc2F)n1 | i | i | 4% | . | 4% | i
Cc1ccc(NS(=O)(=O)c2ccc(NC(=O)C3CCCO3)cc2)cc1 (centres undefined) | i | i | -8% | -18% | -12% | 13µM*
COC(=O)c1c(OCc2ccccn2)cc(=O)n2c1CCN(Cc1cccc(C(F)(F)F)c1)CC2 | . | i | . | . | . | .
CNC[C@@H]1CC[C@@H](N)[C@@H](O[C@H]2[C@H](O)[C@@H](O[C@H]3OC[C@](C)(O)[C@H](NC)[C@H]3O)[C@H](N)C[C@@H]2N)O1 | . | i | . | . | . | .
Cc1ccc2nc(N(CCCN(C)C)C(=O)CCc3ccccc3)sc2c1 | i | i | 16µM* | -28% | 15µM* | i
COc1ccc2c(c1)OC(C)CN(CC(=O)NCc1cn[nH]c1-c1ccc(F)cc1)C2 (centres undefined) | . | i | . | . | . | .
CCOC(=O)c1c(-c2ccc(OC)cc2)csc1NC(=O)CNCc1ccco1 | i | ? | 5% | -4% | 4% | 10µM*
CCOc1ccc(S(=O)(=O)/N=C(/Nc2ccc(C)c(S(=O)(=O)N3CCOCC3)c2)c2ccccc2)cc1 | i | i | 0% | -10% | -3% | 9.2µM*
CSc1nc(N(C)NC(=O)c2ccc(F)cc2)c2ccccc2n1 | 0.65µM* | ? | 0.52µM* | -14% | ? | 1µM*
N#CCC1c2ccccc2CCN1C(=O)Nc1cccc(C(F)(F)F)c1 (centres undefined) | ? | i | ? | -7% | 13µM* | i
N#Cc1ccccc1NC(=O)CSC1=Nc2ccccc2C2CC=NN12 (centres undefined) | i | ? | -12% | -7% | -15% | i

From PubChem
